Measured values taken from the supplement of paper PMC3334620.
In all, about 33,000 sequences were measured (“E-score (-0.5 to 0.5)”: median about -0.016, highest 2% from about 0.3 on). Shown is part of a subset that was picked to be rich in the highest values.

Target: T1, Yer184c (UniProt P39961)
T1 sequence: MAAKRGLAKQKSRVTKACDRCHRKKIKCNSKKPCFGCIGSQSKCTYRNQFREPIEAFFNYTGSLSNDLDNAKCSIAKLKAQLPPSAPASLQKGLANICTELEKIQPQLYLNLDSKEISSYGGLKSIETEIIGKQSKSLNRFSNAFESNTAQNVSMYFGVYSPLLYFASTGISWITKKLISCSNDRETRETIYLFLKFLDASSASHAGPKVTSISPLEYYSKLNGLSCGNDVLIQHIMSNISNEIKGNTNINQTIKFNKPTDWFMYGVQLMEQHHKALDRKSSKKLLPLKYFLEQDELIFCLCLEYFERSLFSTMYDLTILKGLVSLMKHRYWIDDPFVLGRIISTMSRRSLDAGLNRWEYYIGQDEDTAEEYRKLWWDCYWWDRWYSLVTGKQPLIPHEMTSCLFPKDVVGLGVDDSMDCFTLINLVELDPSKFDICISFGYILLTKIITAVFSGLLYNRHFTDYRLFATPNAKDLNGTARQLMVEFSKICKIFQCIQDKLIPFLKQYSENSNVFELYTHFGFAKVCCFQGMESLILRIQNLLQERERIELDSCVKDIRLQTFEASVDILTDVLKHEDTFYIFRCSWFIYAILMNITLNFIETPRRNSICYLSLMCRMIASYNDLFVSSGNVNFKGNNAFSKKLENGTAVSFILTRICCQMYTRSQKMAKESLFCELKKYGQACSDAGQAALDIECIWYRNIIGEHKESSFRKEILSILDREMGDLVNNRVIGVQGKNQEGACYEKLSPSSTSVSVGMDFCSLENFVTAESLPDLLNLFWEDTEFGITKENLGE
Test: PBM E-score (8-mer binding enrichment) (E-score (-0.5 to 0.5)); higher = stronger / more preferred TF binding
Details: protein concentration: 100 nM; construct: GST-full length
Procedure: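 Universal 'all 10-mer' protein binding microarrays (Agilent AMADID 015681) probed with GST-tagged S. cerevisiae TFs (full-length or DBD) made by in vitro transcription/translation (PURExpress), about 100-200 nM. Bound TF was detected with fluorescent anti-GST. Each ungapped 8-mer (which stands for itself and its reverse complement) is scored by the PBM enrichment score (E-score), a modified Wilcoxon-Mann-Whitney statistic from -0.5 to +0.5, computed with the Universal PBM Analysis Suite. Scale: above 0.35 generally sequence-specific binding.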

Sequence | PBM E-score
GTTATAAA | 0.0949
ATTTGTGA | 0.0908
AAAGGGCA | -0.226
ACGCGGAG | 0.143
AGTTCCGG | 0.374
AAGCGCCA | -0.208
CCAGCTAA | -0.204
ACGGCTCG | 0.21
CCTCCGGC | 0.3
AATGCTCG | -0.0329
AAGTCCCC | -0.18
CAAAATTA | 0.212
CGGCACCA | 0.256
AAGAAACC | 0.129
CCAACGGA | 0.101
ACGGAATC | 0.301
CTCCGGAG | 0.416
ACCCGCGG | 0.351
AGACCGGC | 0.128
AGTGAGAT | -0.107
GTATCTTA | 0.197
AAGAAATT | 0.346
CGAACCGC | 0.189
CTATATAA | 0.0877
ACAACGGA | 0.314

Sequence | PBM E-score
AACTAGTG | -0.0163
CGCGTAGC | -0.0173
AGGCGGCA | -0.0565
ATAATTAC | 0.265
AACTCCGC | -0.0142
ACTCCGAA | 0.241
CGGATATA | 0.389
ATATTCCG | 0.38
CCTCGCCC | -0.125
CGCAAGTA | 0.0344
GACATTGC | -0.175
GCCCGGCC | 0.242
AGCTCCAG | -0.151
AAGCCGAC | 0.13
CGGATAGA | 0.338
GGCCGACA | 0.0888
AACAACCC | -0.0615
TCACGGCA | 0.096
CAATAGAG | -0.242
AATCGTAT | 0.039
ATTGTCCA | 0.143
ATTTCTTA | 0.216
CTCCGGAA | 0.402
CGTCAACC | -0.137
CTTTCCGC | 0.187

Sequence | PBM E-score
ATCCGCAG | 0.123
AAACGGTA | 0.163
AACCTAAG | -0.181
CCAAAGCC | -0.0564
ACGGGTTC | 0.0138
GATCCGGC | 0.354
GCGGTTGA | 0.113
AGGCCGTA | 0.178
GACGGCCC | -0.168
CGGATCCA | 0.263
GCTCGGCA | 0.288
CGGCATTA | 0.416
TCATCGCA | -0.0385
CTGCCTCC | -0.339
GAAGGGGA | -0.201
GCCGGCTA | 0.266
AAGGCCGT | 0.156
CACCGAAG | 0.192
AAATTGCC | 0.168
AGGCATTA | -0.187
AACGCCGG | 0.317
GTCTTAAC | -0.122
ATCCCATC | -0.19
ACCCTCCC | 0.0834
GAAGTGGA | 0.0603

Sequence | PBM E-score
GCCGGAAC | 0.403
TATTCCGA | 0.389
ATATCCGG | 0.374
ATTCCTGG | -0.138
ACGGCTGA | 0.0623
CCGGCTCA | 0.362
CGAGGATC | 0.0927
AAAATTAC | 0.127
CGACTAAG | -0.0168
AGGGACCG | -0.165
AATAATTA | 0.299
CACGGATC | 0.256
AACCGGTT | 0.359
AAGGTGAA | -0.0939
AGCTCGGG | 0.138
TATTCGCA | 0.0122
CGGGAATA | 0.3
ATATCGGA | 0.277
ATTGCGTC | -0.0563
CTATATCC | -0.119
ATCTAGCC | 0.00276
GTCCGAGA | 0.333
TAGCACGA | 0.0455
AAATCGGT | 0.0224
AACCGACT | 0.0723

Sequence | PBM E-score
GGCCGGCA | 0.415
GTAAGGAA | -0.0396
CTCGGCTC | 0.237
CGCCGAAG | 0.328
GGCAGGTA | -0.0757
AAGCCGAG | 0.286
ATTCGCCC | -0.127
TACCGAAA | 0.204
ACTTCTCG | 0.17
AGCCATCG | -0.189
ACGGTCCG | 0.161
CTCCGAAA | 0.266
AGAGAACG | 0.0412
GGGGCCGA | -0.192
ACCGGAAT | 0.233
CATATATA | 0.28
CTCTTCAA | -0.129
CTTCGGCC | 0.272
ATACCGGA | 0.237
CGCCGGCA | 0.345
AGAGGCGC | -0.119
CCGCCGAG | 0.304
AGAATTTA | 0.121
AACCGGCC | 0.318
CAATGCAG | -0.0658

Sequence | PBM E-score
ATCCGAGC | 0.219
TATTAATA | -0.00461
CTGGGCGA | -0.206
ACCACGGA | 0.107
GGCCAACA | -0.0401
AACAACCT | -0.0961
CGCCCAAA | 0.0692
AATCCTGA | 0.0482
AATGAGAT | 0.127
AGCCGGTG | 0.225
ACGGCCGC | 0.244
ACTAAGGC | -0.0457
GTTTCGGA | 0.304
CCACCGGG | -0.00255
TCGCGTCA | -0.0846
GATTCGGC | 0.364
GACCGGCC | 0.203
CGCCTAAC | -0.0428
GCGCCGAC | 0.206
GAGTGGCC | -0.0531
AGAGACAC | -0.119
TATATATA | 0.424
GCCTTACA | -0.205
CCGGTCCG | 0.338
CACCCGGG | 0.189

Sequence | PBM E-score
GTATGCTA | -0.0379
GCTCCGCA | 0.0792
ATCGGTCC | 0.0402
GTGCCGGA | 0.305
CGGATAAG | 0.217
TTCAAAAA | 0.228
CCGCGGCC | 0.374
CCGGCATA | 0.291
AATTTTAC | 0.176
CGTGGCAA | -0.0803
ATTCCCGA | 0.162
CGGACCGC | 0.104
ATTATCCA | 0.0655
ACGGCGCC | 0.122
CTATATAC | 0.247
AGAAATTC | 0.077
CCTGTAGA | -0.094
TACCGGTA | 0.23
CGCCCCTC | -0.199
CTTCCGCA | 0.068
ACCGAACC | 0.0575
CAATTAAG | 0.21
ATCCGGGA | 0.258
GCGCCGAA | 0.343
ACAAGGTC | -0.234

Sequence | PBM E-score
AGCGCCGC | 0.0842
ATCCACTG | -0.143
CTCGGCGA | 0.399
ACAAAACT | 0.144
TCGGCACA | 0.307
CGGTTGAA | 0.304
AAAATTTA | 0.228
CCATTTCC | 0.13
CCTAAAGG | -0.122
TAGCCGGA | 0.401
AAGGCCCG | -0.093
AGCTGGAC | -0.0983
ACGGAATA | 0.321
CGGCCCCA | -0.282
CGGAGCCC | -0.177
AGAGATCT | -0.168
AGGCATAT | 0.0107
CCGAATAC | 0.293
CGGGACGC | -0.0137
CCGCGGCG | 0.326
AACCGCGT | 0.168
GGTATAAA | 0.16
AAGGACAA | 0.0335
CCGGAAGC | 0.329
CACCAACA | -0.23

Sequence | PBM E-score
GCCGCGCA | 0.0353
CGATCACG | 0.165
GATGGATA | 0.0331
TCCGGGAA | 0.37
CGGGAACA | 0.313
CCCTTGAA | -0.0291
ATTTTCCC | 0.00872
GGTAGGTA | -0.127
AATTAAAA | 0.202
GCCGAGCC | 0.34
CATTCGGA | 0.338
GCCGGTAC | 0.229
CGCCCGGA | 0.264
AGACCCAA | -0.134
CAATGGAG | -0.164
AATGCCTA | -0.0279
CTTTATAA | 0.0517
CCGGCATC | 0.322
CCGCGGTC | 0.205
